Drawing on PubChem BioAssay (NCI), this text covers growth for 38 compounds.

SMILES strings stand for the structures. About 83,000 compounds went through this panel and 20% of them were active in at least one assay; those are over-represented in the sample as a whole.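 Plates (96-well) were seeded with cells, treated with compound at one concentration, and incubated for 48 hours before percent growth was determined.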 A number with no mark means an inactive call. Activity calls are given as the source filed them. How the source made its calls: active means growth percent below 10; inactive means the rest.

In the first assay the test system is T-47D breast. Put plainly: NCI-60 one-dose screen, 48 h (100 = growth as untreated, 0 = no growth, -100 = all killed). To be noted: 10 µM unless noted.
As to `CC(C)(C)C(CCc1ccc(Cl)cc1)N1CCN(C2CCCCC2)CC1` (configuration not stated), the growth is 23.2%. Same read-out and setting: the value for `O=C(Nc1ccc(-n2cc(-c3ccncc3)c(-c3ccc(Cl)c(O)c3)n2)cc1)N1CCOCC1` was 83.9%.

For the compound `COc1nc(N(C)O)nc(N(C)O)n1`, the growth was 30.3%. `O=c1[nH]ccc2nc(N3CCC(O)CC3)nc(Nc3ccc(N4CCOCC4)cc3)c12`: the growth was 73%.

For the next assay, the system named is BT-549 breast. The description is as above. To be noted: 10 µM unless noted.
For `Cc1nn(-c2ccccc2)c(Cl)c1/C=C(/NC(=O)c1ccccc1)c1nc2ccccc2[nH]1`, the growth is 93.5%. On to `Cc1ccc(-c2c(-c3ccccc3)c(=O)oc3ccc(C)cc23)cc1`, for which the growth was 108%. Same read-out and setting: the value for `CC1(c2ccccc2)NC(=O)N(NC(=O)CSc2nc(-c3cccs3)nc3ccccc23)C1=O` (configuration not stated) was 110%. Same read-out and setting: the value for `C(=N\Nc1ncc(-c2cc3cc4c(cc3o2)OCO4)s1)/c1ccco1` was 48.6%; that for `O=C1/C(=C\c2cccnc2)SC(=S)N1CCc1ccc(O)cc1` was 72.2%; that for `CC1(C)CC[C@]2(C(=O)N3CCOCC3)CC[C@]3(C)C(=CC[C@@H]4[C@@]5(C)CC[C@H](OC(=O)c6cccnc6)C(C)(C)[C@@H]5CC[C@]43C)[C@@H]2C1` was 72.3%.

Regarding `COC(=O)[C@]12CC[C@@H](C)[C@H](C)[C@@H]1C1=CC[C@@H]3[C@@]4(C)C(C=O)=C[C@@](C)(COC(=O)c5ccco5)[C@@H]4C(=O)C[C@@]3(C)[C@]1(C)CC2`, the growth is 12.9%.

Regarding `O=C(COc1ccc(/C=C2\Oc3ccccc3C2=O)cc1)Nc1nc2c(s1)CCCC2`, the growth was -13.9% (active). For the compound `Cn1cc(-c2csc(-c3ccccc3)n2)c2cccnc21`, the growth was -39.4% [100 µM] (active). As to `CCOP(=O)(OCC)C1CP(=O)(c2ccccc2)CC(C)=C1Cl` (configuration not stated), the growth is 129%. For `S=C(Cc1ccc2c(c1)CCCC2)N1CCOCC1`, the growth was 101%. `CN1C(=O)N(C)C2C1NN=c1s/c(=C\c3ccccc3)c(=O)n12` (configuration not stated): the growth was 55.5%. As for `Cc1ccc(C(=O)CSc2nc(-c3ccc(Br)cc3)c(C#N)c(=O)[nH]2)cc1`, the growth is 94%. Same read-out and setting: the value for `O=C1N=c2cc3c(cc2=C/C1=C/c1sc(=S)n(CCc2ccc(O)cc2)c1O)OCCO3` was 78.5%; that for `COc1ccc(CN2C(=O)C(Cl)=C(Nc3cccc(C(F)(F)F)c3)C2=O)cc1` was 26.3%; that for `O=C1C=C[C@]2(C[C@@H](c3cccc(C(F)(F)F)c3)O[C@@H](c3cccc(C(F)(F)F)c3)O2)O1` was -52.4% (active). In the case of `Clc1cc(Cl)cc(Nc2ccc3cc(OCCCN4CCOCC4)ccc3n2)c1`, the growth was 88.5%. Turning to `CC(=O)OC1CCC2(C)C(=CC3C4CCC(=O)C4(C)CCC32)C1` (configuration not stated), the growth was 95.9%. On to `COc1cc(C2NC(=O)c3ccccc3N2)ccc1OCCCCCOc1c(OC)cc(C2=NOC(c3cc(OC)c(OC)c(OC)c3)C2)cc1OC` (configuration not stated), for which the growth is 1.13% (active). In the case of `O=C(N/N=C/c1ccncc1)c1ccc(C(F)(F)F)nc1Nc1cccc(C(F)(F)F)c1`, the growth was 23.8%. Consider `C[C@@]1(CCC#N)[C@H]2CC[C@@H]3[C@H]4[C@H](C(=O)/C=C/c5cccnc5)CC[C@]4(C#N)CC[C@@]3(C)[C@]2(C)CC[C@H]1C(=O)/C=C/c1cccnc1`, for which the growth is 80.7%. Same read-out and setting: the figure for `Cc1ccc(NCCN(C)C)c2c(=O)c3ccccc3sc12` is 76.6%. In the case of `COc1ccccc1NC(=O)N/C(N)=N/c1nc2ccccc2s1`, the growth is 50.8%. The same measure, in the same setting: the value for `COC(=O)CCC1=C(C)C2=NC1=CC1=NC(=CC3=NC(=Cc4[nH]c(/c(=C(/C)O)c4C)=C2)C(C(C)=O)=C3C)C(C)=C1CCC(=O)OC` was 100%. `Oc1ccc(CN2CCC(N3CCOCC3)CC2)c2cccnc12`: the growth was 29.8%. The same measure, in the same setting: the figure for `C#Cc1cccc(NC(=O)c2ccc(NC(=O)CCl)cc2)c1` is -44.8% [8.25 µM] (active); for `Cc1c(C(=O)NC(Cc2ccccc2)C(O)C(=O)NCc2ccc(F)cc2)[nH]c2ccccc2c1=O` (configuration not stated) it is 108%; for `Cc1ccc2nc(NC(=O)CSc3nc(Nc4ccc([N+](=O)[O-])cc4)c(C#N)c(-c4ccccc4)n3)sc2c1` it is 91.1%. Consider `CCN1C(=O)N(CC)C2Nn3c(s/c(=C4\C(=O)N(C)c5ccccc54)c3=O)=NC21` (configuration not stated), for which the growth was 53.9%. On to `C=CCSc1nc2ccccc2cc1/C=N/O`, for which the growth is 85.6%. As to `C=C(C)[C@@H]1CC[C@]2(C)[C@H](CC=C3[C@@H]4CC(C)(C)CC[C@]4(C(N)=O)CC[C@]32C)[C@@]1(C)CCC#N`, the growth is 17.7%. Same read-out and setting: the figure for `CCOC(=O)C/C(C)=N\NC(=O)c1ccncc1` is 97.8%. On the same count and under the same terms, the figure for `O=C(/C=C/c1ccc(Cl)nc1)c1ccc(Cl)cc1Cl` is 110%; for `COC(=O)[C@]12CC[C@@H](C)[C@H](C)[C@@H]1C1=CC[C@@H]3[C@@]4(C)C(C=O)=C[C@@](C)(COC(=O)c5ccco5)C4=CC[C@@]3(C)[C@]1(C)CC2` it is 5.64% (active). As to `CC(C)(C)C(CCc1ccc(Cl)cc1)N1CCN(C2CCCCC2)CC1` (configuration not stated), the growth was 50%. Take `O=C(Nc1ccc(-n2cc(-c3ccncc3)c(-c3ccc(Cl)c(O)c3)n2)cc1)N1CCOCC1`: the growth is 100%. As to `COc1nc(N(C)O)nc(N(C)O)n1`, the growth is 12.4%.

For `O=c1[nH]ccc2nc(N3CCC(O)CC3)nc(Nc3ccc(N4CCOCC4)cc3)c12`, the growth was 29.7%.
